Reference: PubChem BioAssay AID1159580 (chemical genetic matrix, 2015)
Hit rate of the full screen: of about 5,500 compounds, about 2,000 (36%) were called active. Not shown: some 18% with an inconclusive outcome. Rule as the data show it: active = normalized growth mostly below about 0.91 (no sharp cut-off); inconclusive = no clear call, values can overlap the other calls; inactive = mostly above about 0.92. This is one part of the list.

Experiment: chemical genetic growth profiling, strain panel (AID 1159580);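 also: tested at 20 µM; growth read once vehicle control cultures reached saturation at 30 °C; 1 = growth at the plate median or of vehicle wells; lower values mean less growth of the strain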
Details: S. cerevisiae deletion strains, growth OD

Measured: normalized growth

CN(C)C1C(=O)C(C(N)=O)=C(O)C2(O)C(=O)C3=C(O)c4c(O)ccc(Cl)c4C(O)C3CC12 (centres undefined)
inactive: locus YAL040C, strain CLN3, stronger effect = lower value 1 | locus YCL061C, strain MRC1 (second series), stronger effect = lower value 1 | locus YDR150W, strain NUM1, stronger effect = lower value 0.997 | locus YDR363W, strain ESC2, stronger effect = lower value 1 | locus YER002W, strain NOP16, stronger effect = lower value 1 | locus YGR078C, strain PAC10, stronger effect = lower value 0.989 | locus YJR075W, strain HOC1, stronger effect = lower value 0.999 | locus YMR307W, strain GAS1, stronger effect = lower value 0.978 | locus YNL175C, strain NOP13, stronger effect = lower value 1.02 | locus YNL197C, strain WHI3, stronger effect = lower value 0.979 | locus YNL224C, strain SQS1, stronger effect = lower value 0.996 | locus YNL322C, strain KRE1, stronger effect = lower value 0.995 | locus YOR083W, strain WHI5 (second series), stronger effect = lower value 0.995 | locus YPL241C, strain CIN2, stronger effect = lower value 1.01
